The source made the active and inactive calls. No stated cut-off is given here; in the data, active means inhibition above about 31%; inactive means the rest.
Experiment: MRP1 drug-resistance reversers in H69AR cells – cell-based, doxorubicin co-treatment, pilot screen (AID 601)
Conditions: H69AR cells, CellTiter-Glo, 72 h; compound alone cytotoxicity; at 10 µM
With `Cc1cc2c(c(=O)o1)C(Cc1ccccc1)C(C#N)=C(N)O2` (stereo not given) the viability was 98.7%. In the case of `O=C(C1CC1)N1CCC(c2nc(-c3ccc(S(=O)(=O)NCC4CCCO4)cc3)no2)CC1` (stereo not given), the viability is reported as 90.6%. Work on `N#Cc1c(NC(=O)CSc2nc(N)cc(=O)[nH]2)sc2c1CCCCCC2` yielded a viability of 91.5%. With `O=C(NCCCNC1CCCCC1)c1ccc(/C=N/O)nc1` the viability was 103%. `CCOC(=O)CNC(=O)CSc1ncnc2c1cnn2Cc1ccccc1` gave a viability of 100%. Work on `CCn1nc(CC(=O)Nc2nnc(CC(=O)N3CCCCC3)s2)c2ccccc2c1=O` yielded a viability of 97.5%. In the case of `C/C(N)=C(/C#N)C(=O)COC(=O)c1cc(C)n(-c2ccc(F)cc2)c1C`, the viability is reported as 98.1%. `COc1cc(CNc2ccc(N3CCOCC3)c(C(=O)O)c2)ccc1OCC(N)=O` gave a viability of 99.9%. With `Cc1oc(C(=O)O)cc1CSCc1cc(C(=O)O)c(C)o1` the viability was 103%. `c1ccc(CN2C3=NCCCN3c3ccccc32)cc1` gave a viability of 91.2%. For `COc1ccc(OC)c(NC(=O)CSc2nc3ccccc3c(=O)n2CCNC(C)=O)c1`, the viability was 80.7%. `Cc1cccc(CS(=O)(=O)Cc2ccc(C(=O)NCC3CCCO3)o2)c1` (stereo not given) showed a viability of 94.7%. Molecule `COc1ccccc1N1CCN(C(=O)c2oc3cc(C)c(C)cc3c2C)CC1` has a viability of 92.7%. Work on `COc1cccc(NC(=O)COC(=O)c2ccco2)c1` yielded a viability of 83.8%. `COCCNC(=O)c1c(N)n(CCC2=CCCCC2)c2nc3ccccc3nc12` showed a viability of 89%. Molecule `Cc1ccccc1C(=O)Nc1c(C(=O)N2CCCC2)cnn1-c1ccccc1` has a viability of 91.9%. In the case of `O=C(Cn1cnc2c(nnn2Cc2ccc(Cl)cc2)c1=O)NCC1CCCO1` (stereo not given), the viability is reported as 106%. Molecule `Cc1nc2ncnn2c(N2CCC(C(=O)NC3CCCC3)CC2)c1Cc1ccccc1` has a viability of 73.6%. `COCCn1nnnc1C(C(C)C)N1CCN(C(=O)c2ccco2)CC1` (stereo not given) showed a viability of 96.7%. For `CCOc1cc(-c2nc3ccccn3c2NCC2CCCO2)ccc1O` (stereo not given), the viability was 40.7%. With `O=C(Nc1ccccc1N1CCN(C(=O)c2ccc(Cl)cc2)CC1)c1cc2ccccc2o1` the viability was 85.5%. Work on `O=C(CCC(=O)N(c1cccc(F)c1)C(C(=O)NC1CCCC1)c1ccncc1)Nc1cccnc1` (stereo not given) yielded a viability of 91.7%. Work on `COc1ccc(S(=O)(=O)N2CCSC2c2ccccc2)cc1` (stereo not given) yielded a viability of 76.9%. Work on `CCCOC(=O)C1[C@H]2C(=O)N(CCCOC)C[C@]23C=C[C@H]1O3` (stereo not given in full) yielded a viability of 98.3%. In the case of `COc1cc2c(cc1OC)C(C)N(C(=O)c1cc3n(n1)C(C(F)(F)F)CC(c1ccco1)N3)CC2` (stereo not given), the viability is reported as 75%. For `Cc1ccc(NC(=O)N2CCC(c3nc4c(nnn4Cc4cccc(Cl)c4)c(=O)[nH]3)CC2)cc1`, the viability was 85.2%. With `Cc1nc(NCCNC(=O)c2ccco2)c2c(C)c(C)sc2n1` the viability was 86.5%. In the case of `Cc1c(NC(=O)CSc2nnc3sc4ccccc4n23)c(=O)n(-c2ccccc2)n1C`, the viability is reported as 90.4%. `COc1ccc(-c2nnc3sc(-c4c(OC)cccc4OC)nn23)cc1` showed a viability of 75.9%. `COC(=O)c1ccccc1NC(=O)CSc1nnc(-c2ccncc2)o1` showed a viability of 101%. Work on `COc1ccc(Cl)cc1NC(=O)c1oc(C)nc1C` yielded a viability of 90.1%. For `CCOC(=O)CC(=O)Nc1c(C)cc(C)cc1C`, the viability was 102%. Work on `O=S(=O)(c1ccccc1)c1nc(-c2ccco2)oc1NCCCN1CCOCC1` yielded a viability of 95.4%. With `O=C(COC(=O)c1ccc(S(=O)(=O)Nc2ccccc2)cc1)NCCN1C(=O)CSC1=O` the viability was 95.3%. `Cc1cc(C)c(-c2cc(C(=O)Nc3c(C)n(C)n(-c4ccccc4)c3=O)[nH]n2)c(O)c1` showed a viability of 105%. Work on `COc1ccc(-c2nnc(SCC(=O)N3CCCCC3)o2)cc1OC` yielded a viability of 97.5%. Work on `Cc1cc(Br)ccc1NC(=O)CCN1C(=O)c2ccncc2C1=O` yielded a viability of 95.6%. With `CC1=C(C(=O)N2CCCCC2)C2(CCC(C)CC2)OC1=O` (stereo not given) the viability was 94.2%. In the case of `CCCN(CCC)S(=O)(=O)c1ccc(C(=O)Nc2nnc(-c3cccc(OC)c3)o2)cc1`, the viability is reported as 15.3%. With `CC(C)(C)c1cc(CCC(=O)N2CCNCC2)c(C(C)(C)C)cc1O` the viability was 98.3%.

Experiment: yeast transport mutant growth inhibition pilot in 384-well plates, post-Golgi transport modulator project (AID 636)
Conditions: absorbance 615 nm, about 18 h, stronger effect = higher value
With `Cc1cc2c(c(=O)o1)C(Cc1ccccc1)C(C#N)=C(N)O2` (stereo not given) the inhibition was 1.45% (inactive). In the case of `O=C(C1CC1)N1CCC(c2nc(-c3ccc(S(=O)(=O)NCC4CCCO4)cc3)no2)CC1` (stereo not given), the inhibition is reported as 0.41% (inactive). For `N#Cc1c(NC(=O)CSc2nc(N)cc(=O)[nH]2)sc2c1CCCCCC2`, the inhibition was -0.66% (inactive). In the case of `O=C(NCCCNC1CCCCC1)c1ccc(/C=N/O)nc1`, the inhibition is reported as -0.91% (inactive). For `CCOC(=O)CNC(=O)CSc1ncnc2c1cnn2Cc1ccccc1`, the inhibition was -5.84% (inactive). For `CCn1nc(CC(=O)Nc2nnc(CC(=O)N3CCCCC3)s2)c2ccccc2c1=O`, the inhibition was -0.52% (inactive). In the case of `C/C(N)=C(/C#N)C(=O)COC(=O)c1cc(C)n(-c2ccc(F)cc2)c1C`, the inhibition is reported as -4.53% (inactive). In the case of `COc1cc(CNc2ccc(N3CCOCC3)c(C(=O)O)c2)ccc1OCC(N)=O`, the inhibition is reported as -4.67% (inactive). With `Cc1oc(C(=O)O)cc1CSCc1cc(C(=O)O)c(C)o1` the inhibition was -3.51% (inactive). With `c1ccc(CN2C3=NCCCN3c3ccccc32)cc1` the inhibition was -1.43% (inactive). With `COc1ccc(OC)c(NC(=O)CSc2nc3ccccc3c(=O)n2CCNC(C)=O)c1` the inhibition was -1.58% (inactive). For `Cc1cccc(CS(=O)(=O)Cc2ccc(C(=O)NCC3CCCO3)o2)c1` (stereo not given), the inhibition was -2.89% (inactive). For `COc1ccccc1N1CCN(C(=O)c2oc3cc(C)c(C)cc3c2C)CC1`, the inhibition was -1.18% (inactive). For `COc1cccc(NC(=O)COC(=O)c2ccco2)c1`, the inhibition was -6.8% (inactive). In the case of `COCCNC(=O)c1c(N)n(CCC2=CCCCC2)c2nc3ccccc3nc12`, the inhibition is reported as -6.03% (inactive). For `Cc1ccccc1C(=O)Nc1c(C(=O)N2CCCC2)cnn1-c1ccccc1`, the inhibition was -7.7% (inactive). In the case of `O=C(Cn1cnc2c(nnn2Cc2ccc(Cl)cc2)c1=O)NCC1CCCO1` (stereo not given), the inhibition is reported as -10.1% (inactive). For `Cc1nc2ncnn2c(N2CCC(C(=O)NC3CCCC3)CC2)c1Cc1ccccc1`, the inhibition was -5.48% (inactive). In the case of `COCCn1nnnc1C(C(C)C)N1CCN(C(=O)c2ccco2)CC1` (stereo not given), the inhibition is reported as 3.77% (inactive). In the case of `CCOc1cc(-c2nc3ccccn3c2NCC2CCCO2)ccc1O` (stereo not given), the inhibition is reported as 4.27% (inactive). With `O=C(Nc1ccccc1N1CCN(C(=O)c2ccc(Cl)cc2)CC1)c1cc2ccccc2o1` the inhibition was 2.53% (inactive). In the case of `O=C(CCC(=O)N(c1cccc(F)c1)C(C(=O)NC1CCCC1)c1ccncc1)Nc1cccnc1` (stereo not given), the inhibition is reported as -0.8% (inactive). With `COc1ccc(S(=O)(=O)N2CCSC2c2ccccc2)cc1` (stereo not given) the inhibition was -2.7% (inactive). For `CCCOC(=O)C1[C@H]2C(=O)N(CCCOC)C[C@]23C=C[C@H]1O3` (stereo not given in full), the inhibition was -5.06% (inactive). In the case of `COc1cc2c(cc1OC)C(C)N(C(=O)c1cc3n(n1)C(C(F)(F)F)CC(c1ccco1)N3)CC2` (stereo not given), the inhibition is reported as -6% (inactive). For `Cc1ccc(NC(=O)N2CCC(c3nc4c(nnn4Cc4cccc(Cl)c4)c(=O)[nH]3)CC2)cc1`, the inhibition was -0.13% (inactive). For `Cc1nc(NCCNC(=O)c2ccco2)c2c(C)c(C)sc2n1`, the inhibition was -4.08% (inactive). With `Cc1c(NC(=O)CSc2nnc3sc4ccccc4n23)c(=O)n(-c2ccccc2)n1C` the inhibition was 0.65% (inactive). For `COc1ccc(-c2nnc3sc(-c4c(OC)cccc4OC)nn23)cc1`, the inhibition was -5.13% (inactive). In the case of `COC(=O)c1ccccc1NC(=O)CSc1nnc(-c2ccncc2)o1`, the inhibition is reported as -4.67% (inactive). For `COc1ccc(Cl)cc1NC(=O)c1oc(C)nc1C`, the inhibition was -5.95% (inactive). With `CCOC(=O)CC(=O)Nc1c(C)cc(C)cc1C` the inhibition was 2.57% (inactive). For `O=S(=O)(c1ccccc1)c1nc(-c2ccco2)oc1NCCCN1CCOCC1`, the inhibition was -1.73% (inactive). For `O=C(COC(=O)c1ccc(S(=O)(=O)Nc2ccccc2)cc1)NCCN1C(=O)CSC1=O`, the inhibition was -5.07% (inactive). In the case of `Cc1cc(C)c(-c2cc(C(=O)Nc3c(C)n(C)n(-c4ccccc4)c3=O)[nH]n2)c(O)c1`, the inhibition is reported as -1.97% (inactive). In the case of `COc1ccc(-c2nnc(SCC(=O)N3CCCCC3)o2)cc1OC`, the inhibition is reported as -2.93% (inactive). For `Cc1cc(Br)ccc1NC(=O)CCN1C(=O)c2ccncc2C1=O`, the inhibition was -3.78% (inactive). With `CC1=C(C(=O)N2CCCCC2)C2(CCC(C)CC2)OC1=O` (stereo not given) the inhibition was -5.87% (inactive). In the case of `CCCN(CCC)S(=O)(=O)c1ccc(C(=O)Nc2nnc(-c3cccc(OC)c3)o2)cc1`, the inhibition is reported as -5.79% (inactive). With `CC(C)(C)c1cc(CCC(=O)N2CCNCC2)c(C(C)(C)C)cc1O` the inhibition was -0.26% (inactive).

From PubChem BioAssay
